Experimental data taken from PubChem BioAssay (NCI).
Compounds without any hit were thinned out: in the full panel of roughly 79,000, 15% have a hit. Active and inactive are the calls of the source. No stated cut-off is given here; in the data, active means growth inhibition above about 70%; inactive means the rest.

Key:
[1] = NCI Yeast Anticancer Drug Screen. Data for the rad52 strain (AID 147);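 further: 0% = growth of vehicle-treated control cultures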; details: S. cerevisiae rad52 mutant growth inhibition, stronger effect = higher value
How it was run: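 Screen used a yeast mutant impaired in DNA repair. After compound exposure, growth was measured. Values reflect inhibition compared with vehicle-treated cells.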

[2] = NCI Yeast Anticancer Drug Screen. Data for the wt1 strain (AID 149);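 further: 0% = growth of vehicle-treated wt1 cultures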; details: S. cerevisiae wt1 strain (SPY 50644) growth inhibition, stronger effect = higher value
How it was run: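 Vehicle-normalised growth inhibition; strain wt1; compound exposure.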

[3] = NCI Yeast Anticancer Drug Screen. Data for the rad50EPP+ strain (AID 151);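 further: 0% = growth of vehicle-treated control cultures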; details: S. cerevisiae rad50 mutant strain, stronger effect = higher value
How it was run: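 Exposing the rad50EPP+ strain to each compound, growth was compared with vehicle-only cultures to give inhibition.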

[4] = NCI Yeast Anticancer Drug Screen. Data for the mgt1 strain (AID 153); details: S. cerevisiae mgt1 mutant growth inhibition, stronger effect = higher value
How it was run: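 Genetically defined yeast (mgt1) treated with compound; inhibition of growth expressed against vehicle-treated controls.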

[5] = NCI Yeast Anticancer Drug Screen. Data for the rad50 strain (AID 155);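 further: 0% = growth of vehicle-only cultures of the same strain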; details: S. cerevisiae rad50 strain growth inhibition, stronger effect = higher value
How it was run: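 A DNA repair-deficient yeast mutant serves as the test organism; compound-induced growth inhibition is calculated against vehicle-treated cells.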

[6] = NCI Yeast Anticancer Drug Screen. Data for the mec2-1 strain (AID 157); details: S. cerevisiae mec2-1 strain, stronger effect = higher value
How it was run: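 Readout is yeast growth inhibition, normalised to vehicle-treated controls, in the mec2-1 strain exposed to compound.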

[7] = NCI Yeast Anticancer Drug Screen. Data for the rad14 strain (AID 159);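 further: 0% = growth of vehicle-treated control cultures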; details: S. cerevisiae rad14 strain growth inhibition, stronger effect = higher value
How it was run: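 Vehicle-treated cultures served as the baseline for growth inhibition of a DNA repair-mutant yeast strain exposed to each compound.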

[8] = NCI Yeast Anticancer Drug Screen. Data for the sgs1 mgt1 strain (AID 161);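 further: 0% = growth of cultures given vehicle only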; details: S. cerevisiae sgs1 mgt1 strain, stronger effect = higher value
How it was run: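 This yeast growth screen uses a strain with defined DNA-repair lesions; compound-treated growth is compared with vehicle-treated growth.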

[9] = NCI Yeast Anticancer Drug Screen. Data for the CLN2oe strain (AID 163);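 further: 0% = growth of vehicle-only control cultures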; details: S. cerevisiae CLN2oe strain, stronger effect = higher value
How it was run: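 Values reflect how much compound exposure reduced yeast growth, referenced to vehicle-exposed cells. Assay organism is a strain with a defined genetic change affecting cell-cycle control.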

[10] = NCI Yeast Anticancer Drug Screen. Data for the cln2 rad14 strain (AID 165);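 further: 0% = growth equal to vehicle treated cultures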; details: S. cerevisiae cln2 rad14 strain, stronger effect = higher value
How it was run: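 Relative to vehicle controls, growth inhibition of compound-treated cln2 rad14 yeast was recorded.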

[11] = NCI Yeast Anticancer Drug Screen. Data for the bub3 strain (AID 167); details: S. cerevisiae bub3 mutant strain, stronger effect = higher value
How it was run: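 Inhibition values come from growth of compound-treated mutant yeast normalised to vehicle-treated controls.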

[12] = NCI Yeast Anticancer Drug Screen. Data for the wt2 strain (AID 169);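 further: 0% = growth of vehicle-treated yeast cultures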; details: S. cerevisiae wt2 strain growth inhibition, stronger effect = higher value
How it was run: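 Values express reduction in yeast growth under compound treatment, referenced to vehicle-treated cells.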

[13] = NCI Yeast Anticancer Drug Screen. Data for the sgs1 strain (AID 173);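 further: 0% = growth of vehicle-only control cultures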; details: S. cerevisiae sgs1 mutant, stronger effect = higher value
How it was run: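 Treat defined-mutant yeast with compound; measure growth; calculate inhibition relative to vehicle-treated cells.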

[14] = NCI Yeast Anticancer Drug Screen. Data for the mlh1 rad18 strain (AID 175); details: S. cerevisiae mlh1 rad18 strain growth inhibition, stronger effect = higher value
How it was run: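 Test agents were incubated with a yeast strain of defined genotype (DNA damage repair defect). Inhibition of growth was derived by comparison with vehicle-exposed cultures.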

[15] = NCI Yeast Anticancer Drug Screen. Data for the rad18 strain (AID 177); details: S. cerevisiae rad18 mutant growth inhibition, stronger effect = higher value
How it was run: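 A genetically defined yeast mutant impaired in DNA damage repair was treated with test compounds, then its growth was measured against cultures receiving vehicle alone.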

[16] = at 5.0 µM (retest, dose inferred, filed as 0.5)
[17] = at 50.0 µM (retest, dose inferred, filed as 5.0)

Measured: growth inhibition

CCN(CC)CCNc1ccc2nc(C)n3c4ccc(OC)cc4c(=O)c1c23
active: [1]; at 33.0 µM 75% | [1]; at 100.0 µM 83% | [5]; [16] 84% | [5]; at 33.0 µM 82% | [5]; [17] 95% | [5]; at 100.0 µM 87% | [14]; at 50.0 µM 77.4% | [15]; at 100.0 µM 74%
inactive: [1]; at 1.2 µM 22% | [1]; at 3.7 µM 47% | [1]; at 11.0 µM 58% | [2]; at 1.2 µM 27% | [2]; at 3.7 µM 21% | [2]; at 11.0 µM 28% | [2]; at 33.0 µM 15% | [2]; at 100.0 µM 21% | [3]; at 1.2 µM 9% | [3]; at 3.7 µM 9% | [3]; at 11.0 µM 3% | [3]; at 33.0 µM 17% | [3]; at 100.0 µM 31% | [4]; at 1.2 µM 36% | [4]; at 3.7 µM 27% | [4]; at 11.0 µM 18% | [4]; at 33.0 µM 26% | [4]; at 100.0 µM 16% | [5]; at 1.2 µM 41% | [5]; at 3.7 µM 45% | [5]; at 11.0 µM 63% | [5]; at 50.0 µM -12.5% | [6]; at 1.2 µM 32% | [6]; at 3.7 µM 39% | [6]; [16] 16% | [6]; at 11.0 µM 37% | [6]; at 33.0 µM 40% | [6]; [17] 52% | [6]; at 50.0 µM 22.8% | [6]; at 100.0 µM 32% | [7]; at 1.2 µM 33% | [7]; at 3.7 µM 24% | [7]; at 11.0 µM 27% | [7]; at 33.0 µM 30% | [7]; at 100.0 µM 48% | [8]; [16] 13% | [8]; [17] 41% | [8]; at 50.0 µM 18.3% | [9]; at 1.2 µM 1% | [9]; at 3.7 µM 15% | [9]; at 11.0 µM 17% | [9]; at 33.0 µM 21% | [9]; at 100.0 µM 17% | [10]; [16] 25% | [10]; [17] 45% | [10]; at 50.0 µM 28.1% | [11]; at 1.2 µM 11% | [11]; at 3.7 µM 2% | [11]; [16] -31% | [11]; at 11.0 µM -3% | [11]; at 33.0 µM 16% | [11]; [17] 39% | [11]; at 50.0 µM 16.4% | [11]; at 100.0 µM 5% | [12]; at 1.2 µM -22% | [12]; at 3.7 µM -25% | [12]; at 11.0 µM -24% | [12]; at 33.0 µM -15% | [12]; at 100.0 µM -25% | [13]; at 1.2 µM 27% | [13]; at 3.7 µM 27% | [13]; at 11.0 µM 26% | [13]; at 33.0 µM 8% | [13]; at 100.0 µM 25% | [14]; [16] 29% | [14]; [17] 56% | [15]; at 1.2 µM 34% | [15]; at 3.7 µM 41% | [15]; at 11.0 µM 57% | [15]; at 33.0 µM 66%
